Source: PubChem BioAssay AID1159580 (chemical genetic matrix, 2015)
Hit rate of the full screen: of about 5,500 compounds, about 2,000 (36%) were called active. Roughly 18% stayed inconclusive and do not appear here. No stated cut-off is given here; in the data, active means normalized growth mostly below about 0.91 (no sharp cut-off); inconclusive means no clear call, values can overlap the other calls; inactive means mostly above about 0.92. Some of the results follow.

Test: chemical genetic growth profiling, strain panel (AID 1159580);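 further: tested at 20 µM; growth read once vehicle control cultures reached saturation at 30 °C; 1 = growth at the plate median or of vehicle wells; lower values mean less growth of the strain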
Details: growth OD

Measured: normalized growth

CCCc1cc(=O)[nH]c(=S)[nH]1
inactive: S. cerevisiae deletion strains, locus YJR075W, strain HOC1, active compounds read low 1.02 | S. cerevisiae deletion strains, locus YKL009W, strain mrt4, active compounds read low 0.994 | S. cerevisiae deletion strains, locus YKL068W, active compounds read low 1 | S. cerevisiae deletion strains, locus YKL085W, strain MDH1 (second series), active compounds read low 1 | S. cerevisiae deletion strains, locus YKL085W, strain MDH1, active compounds read low 1 | S. cerevisiae deletion strains, locus YKL160W, strain elf1, active compounds read low 1.03 | S. cerevisiae deletion strains, locus YKL190W, strain CNB1, active compounds read low 1 | S. cerevisiae deletion strains, locus YKR001C, strain vps1, active compounds read low 1 | S. cerevisiae deletion strains, locus YKR026C, strain gcn3, active compounds read low 1.01 | S. cerevisiae deletion strains, locus YKR091W, strain srl3, active compounds read low 1.01 | S. cerevisiae deletion strains, locus YLL001W, strain dnm1, active compounds read low 1.01 | S. cerevisiae deletion strains, locus YLL026W, active compounds read low 1.02 | S. cerevisiae deletion strains, locus YLL041C, strain sdh2, active compounds read low 1.03 | S. cerevisiae deletion strains, locus YLR027C, strain aat2, active compounds read low 1.01 | S. cerevisiae deletion strains, locus YLR039C, strain RIC1, active compounds read low 1.03 | S. cerevisiae deletion strains, locus YLR058C, strain SHM2, active compounds read low 1.02 | S. cerevisiae deletion strains, locus YLR102C, strain apc9, active compounds read low 0.992 | S. cerevisiae deletion strains, locus YLR113W, strain HOG1, active compounds read low 0.989 | S. cerevisiae deletion strains, locus YLR221C, strain rsa3, active compounds read low 1.02 | S. cerevisiae deletion strains, locus YLR258W, strain gsy2, active compounds read low 1.01 | S. cerevisiae deletion strains, locus YLR262C, strain YPT6 (second series), active compounds read low 1.02 | S. cerevisiae deletion strains, locus YLR262C, strain YPT6, active compounds read low 1.04 | S. cerevisiae deletion strains, locus YLR268W, strain sec22, active compounds read low 1.01 | S. cerevisiae deletion strains, locus YLR320W, strain mms22, active compounds read low 1.03 | S. cerevisiae deletion strains, locus YLR330W, strain CHS5, active compounds read low 1.02 | S. cerevisiae deletion strains, locus YLR342W, strain FKS1 (second series), active compounds read low 1 | S. cerevisiae deletion strains, locus YLR342W, strain FKS1, active compounds read low 1.03 | S. cerevisiae deletion strains, locus YLR357W, strain rsc2, active compounds read low 1.05 | S. cerevisiae deletion strains, locus YLR370C, strain arc18, active compounds read low 1.01 | S. cerevisiae deletion strains, locus YLR371W, strain rom2, active compounds read low 0.994 | S. cerevisiae deletion strains, locus YLR384C, strain iki3, active compounds read low 1.03 | S. cerevisiae deletion strains, locus YLR418C, strain cdc73, active compounds read low 1 | S. cerevisiae deletion strains, locus YML016C, strain PPZ1, active compounds read low 1.01 | S. cerevisiae deletion strains, locus YML032C, strain rad52, active compounds read low 0.989 | S. cerevisiae deletion strains, locus YML120C, strain ndi1, active compounds read low 1 | S. cerevisiae deletion strains, locus YML124C, strain tub3, active compounds read low 0.996 | S. cerevisiae deletion strains, locus YMR058W, strain fet3, active compounds read low 1 | S. cerevisiae deletion strains, locus YMR078C, strain ctf18, active compounds read low 1 | S. cerevisiae deletion strains, locus YMR125W, strain sto1, active compounds read low 1.03 | S. cerevisiae deletion strains, locus YMR129W, active compounds read low 1.02 | S. cerevisiae deletion strains, locus YMR205C, strain PFK2, active compounds read low 1.03 | S. cerevisiae deletion strains, locus YMR223W, strain ubp8, active compounds read low 0.974 | S. cerevisiae deletion strains, locus YMR231W, strain pep5, active compounds read low 1.02 | S. cerevisiae deletion strains, locus YMR263W, strain SAP30, active compounds read low 1.02 | S. cerevisiae deletion strains, locus YMR307W, strain GAS1, active compounds read low 1.07 | S. cerevisiae deletion strains, locus YNL067W, strain RPL9B, active compounds read low 1.02 | S. cerevisiae deletion strains, locus YNL071W, strain lat1, active compounds read low 1 | S. cerevisiae deletion strains, locus YNL128W, strain TEP1, active compounds read low 1.02 | S. cerevisiae deletion strains, locus YNL153C, strain GIM3, active compounds read low 1.02 | S. cerevisiae deletion strains, locus YNL183C, strain NPR1, active compounds read low 0.966 | S. cerevisiae deletion strains, locus YNL209W, strain ssb2, active compounds read low 1.02 | S. cerevisiae deletion strains, locus YNL233W, strain BNI4, active compounds read low 1.02 | S. cerevisiae deletion strains, locus YNL248C, strain rpa49, active compounds read low 1.03 | S. cerevisiae deletion strains, locus YNL250W, strain rad50, active compounds read low 0.994 | S. cerevisiae deletion strains, locus YNL271C, strain bni1, active compounds read low 1 | S. cerevisiae deletion strains, locus YNL298W, strain CLA4, active compounds read low 1.01 | S. cerevisiae deletion strains, locus YNL307C, strain MCK1, active compounds read low 0.998 | S. cerevisiae deletion strains, locus YNL322C, strain KRE1 (second series), active compounds read low 1.02 | S. cerevisiae deletion strains, locus YNL322C, strain KRE1, active compounds read low 1.01 | S. cerevisiae deletion strains, locus YNR049C, strain mso1, active compounds read low 1.01 | S. cerevisiae deletion strains, locus YNR052C, strain pop2, active compounds read low 0.991 | S. cerevisiae deletion strains, locus YOL006C, strain TOP1, active compounds read low 1.04 | S. cerevisiae deletion strains, locus YOL012C, strain htz1 0.884 | S. cerevisiae deletion strains, locus YOL147C, strain pex11, active compounds read low 0.996 | S. cerevisiae deletion strains, locus YOR001W, strain rrp6, active compounds read low 1.02 | S. cerevisiae deletion strains, locus YOR061W, strain CKA2, active compounds read low 1.01 | S. cerevisiae deletion strains, locus YOR069W, strain VPS5, active compounds read low 0.999 | S. cerevisiae deletion strains, locus YOR070C, strain gyp1, active compounds read low 1.02 | S. cerevisiae deletion strains, locus YOR080W, strain dia2, active compounds read low 1.03 | S. cerevisiae deletion strains, locus YOR083W, strain WHI5, active compounds read low 0.996 | S. cerevisiae deletion strains, locus YOR106W, strain vam3, active compounds read low 1.02 | S. cerevisiae deletion strains, locus YOR136W, strain idh2, active compounds read low 0.979 | S. cerevisiae deletion strains, locus YOR144C, strain elg1, active compounds read low 0.999 | S. cerevisiae deletion strains, locus YOR184W, strain ser1, active compounds read low 0.98 | S. cerevisiae deletion strains, locus YOR231W, strain MKK1, active compounds read low 0.993 | S. cerevisiae deletion strains, locus YOR265W, strain rbl2, active compounds read low 1.01 | S. cerevisiae deletion strains, locus YOR270C, strain vph1, active compounds read low 1.1 | S. cerevisiae deletion strains, locus YOR290C, strain snf2, active compounds read low 1.03 | S. cerevisiae deletion strains, locus YOR316C, strain cot1, active compounds read low 0.993 | S. cerevisiae deletion strains, locus YPL051W, strain arl3, active compounds read low 1.02 | S. cerevisiae deletion strains, locus YPL055C, strain LGE1, active compounds read low 1.03 | S. cerevisiae deletion strains, locus YPL078C, strain atp4, active compounds read low 1.02 | S. cerevisiae deletion strains, locus YPL106C, strain sse1, active compounds read low 1.04 | S. cerevisiae deletion strains, locus YPL240C, strain hsp82, active compounds read low 1.01 | S. cerevisiae deletion strains, locus YPL256C, strain CLN2, active compounds read low 1.02 | S. cerevisiae deletion strains, locus YPR119W, strain clb2, active compounds read low 0.99 | S. cerevisiae deletion strains, locus YPR141C, strain kar3, active compounds read low 0.992 | S. cerevisiae deletion strains, locus YPR163C, strain tif3, active compounds read low 0.992 | S. cerevisiae deletion strains, locus YPR167C, strain met16, active compounds read low 0.983 | S. cerevisiae deletion strains, strain wtn01, active compounds read low 0.997 | S. cerevisiae strains, strain wild type, active compounds read low 1.01
